# The whole screen tested about 5,500 compounds, of which about 2,000 (36%) were called active. Inconclusive results (about 18%) are left out. Some of the results follow. A number with no mark means an inactive call. No stated cut-off is given here; in the data, active means normalized growth mostly below about 0.91 (no sharp cut-off); inconclusive means no clear call, values can overlap the other calls; inactive means mostly above about 0.92.
# Test: chemical genetic growth profiling, strain panel (AID 1159580);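 further: tested at 20 µM; growth read once vehicle control cultures reached saturation at 30 °C; 1 = growth at the plate median or of vehicle wells; lower values mean less growth of the strain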
# Conditions: S. cerevisiae deletion strains, growth OD
compound,measurement,setting,value
CC1=C(O)C(=O)C=C2C1=CC=C1[C@@]2(C)CC[C@@]2(C)[C@@H]3C[C@](C)(C(=O)O)CC[C@]3(C)CC[C@]12C,normalized growth,"locus YJR066W, strain TOR1, active compounds read low",0.792 (active)
same,normalized growth,"locus YKL009W, strain mrt4, active compounds read low",0.908
same,normalized growth,"locus YKL068W, active compounds read low",0.895 (active)
same,normalized growth,"locus YKL085W, strain MDH1 (second series), active compounds read low",0.941
same,normalized growth,"locus YKL085W, strain MDH1, active compounds read low",0.941
same,normalized growth,"locus YKL160W, strain elf1, active compounds read low",0.541 (active)
same,normalized growth,"locus YKL190W, strain CNB1, active compounds read low",0.315 (active)
same,normalized growth,"locus YKR001C, strain vps1, active compounds read low",0.13 (active)
same,normalized growth,"locus YKR026C, strain gcn3, active compounds read low",0.852 (active)
same,normalized growth,"locus YKR091W, strain srl3, active compounds read low",0.843 (active)
same,normalized growth,"locus YLL001W, strain dnm1, active compounds read low",0.617 (active)
same,normalized growth,"locus YLL026W, active compounds read low",0.74 (active)
same,normalized growth,"locus YLL041C, strain sdh2, active compounds read low",0.764 (active)
same,normalized growth,"locus YLR027C, strain aat2, active compounds read low",0.502 (active)
same,normalized growth,"locus YLR039C, strain RIC1, active compounds read low",0.157 (active)
same,normalized growth,"locus YLR058C, strain SHM2, active compounds read low",0.224 (active)
same,normalized growth,"locus YLR102C, strain apc9, active compounds read low",0.83 (active)
same,normalized growth,"locus YLR113W, strain HOG1, active compounds read low",0.472 (active)
same,normalized growth,"locus YLR221C, strain rsa3, active compounds read low",0.419 (active)
same,normalized growth,"locus YLR258W, strain gsy2, active compounds read low",0.541 (active)
same,normalized growth,"locus YLR262C, strain YPT6 (second series), active compounds read low",0.149 (active)
same,normalized growth,"locus YLR262C, strain YPT6, active compounds read low",0.182 (active)
same,normalized growth,"locus YLR268W, strain sec22, active compounds read low",0.355 (active)
same,normalized growth,"locus YLR320W, strain mms22, active compounds read low",0.256 (active)
same,normalized growth,"locus YLR330W, strain CHS5, active compounds read low",0.253 (active)
same,normalized growth,"locus YLR342W, strain FKS1 (second series), active compounds read low",0.336 (active)
same,normalized growth,"locus YLR342W, strain FKS1, active compounds read low",0.387 (active)
same,normalized growth,"locus YLR357W, strain rsc2, active compounds read low",0.731 (active)
same,normalized growth,"locus YLR370C, strain arc18, active compounds read low",0.704 (active)
same,normalized growth,"locus YLR371W, strain rom2, active compounds read low",0.418 (active)
same,normalized growth,"locus YLR384C, strain iki3, active compounds read low",0.759 (active)
same,normalized growth,"locus YLR418C, strain cdc73, active compounds read low",0.176 (active)
same,normalized growth,"locus YML016C, strain PPZ1, active compounds read low",0.547 (active)
same,normalized growth,"locus YML032C, strain rad52, active compounds read low",0.533 (active)
same,normalized growth,"locus YML120C, strain ndi1, active compounds read low",0.608 (active)
same,normalized growth,"locus YML124C, strain tub3, active compounds read low",0.738 (active)
same,normalized growth,"locus YMR058W, strain fet3, active compounds read low",0.0928 (active)
same,normalized growth,"locus YMR078C, strain ctf18, active compounds read low",0.472 (active)
same,normalized growth,"locus YMR125W, strain sto1, active compounds read low",0.827 (active)
same,normalized growth,"locus YMR129W, active compounds read low",0.795 (active)
same,normalized growth,"locus YMR205C, strain PFK2, active compounds read low",0.337 (active)
same,normalized growth,"locus YMR223W, strain ubp8, active compounds read low",0.581 (active)
same,normalized growth,"locus YMR231W, strain pep5, active compounds read low",0.365 (active)
same,normalized growth,"locus YMR263W, strain SAP30, active compounds read low",0.561 (active)
same,normalized growth,"locus YMR307W, strain GAS1, active compounds read low",0.252 (active)
same,normalized growth,"locus YNL067W, strain RPL9B, active compounds read low",0.518 (active)
same,normalized growth,"locus YNL071W, strain lat1, active compounds read low",0.11 (active)
same,normalized growth,"locus YNL183C, strain NPR1, active compounds read low",0.728 (active)
same,normalized growth,"locus YNL209W, strain ssb2, active compounds read low",0.303 (active)
same,normalized growth,"locus YNL233W, strain BNI4, active compounds read low",0.287 (active)
same,normalized growth,"locus YNL248C, strain rpa49, active compounds read low",0.708 (active)
same,normalized growth,"locus YNL250W, strain rad50, active compounds read low",0.887 (active)
same,normalized growth,"locus YNL271C, strain bni1, active compounds read low",0.882 (active)
same,normalized growth,"locus YNL298W, strain CLA4, active compounds read low",0.918
same,normalized growth,"locus YNL307C, strain MCK1, active compounds read low",0.093 (active)
same,normalized growth,"locus YNL322C, strain KRE1 (second series), active compounds read low",0.937
same,normalized growth,"locus YNR049C, strain mso1, active compounds read low",0.781 (active)
same,normalized growth,"locus YNR052C, strain pop2, active compounds read low",0.664 (active)
same,normalized growth,"locus YOL012C, strain htz1",0.278
same,normalized growth,"locus YOL147C, strain pex11, active compounds read low",0.137 (active)
same,normalized growth,"locus YOR001W, strain rrp6, active compounds read low",0.678 (active)
same,normalized growth,"locus YOR061W, strain CKA2, active compounds read low",0.509 (active)
same,normalized growth,"locus YOR069W, strain VPS5, active compounds read low",0.638 (active)
same,normalized growth,"locus YOR070C, strain gyp1, active compounds read low",0.449 (active)
same,normalized growth,"locus YOR080W, strain dia2, active compounds read low",0.674 (active)
same,normalized growth,"locus YOR083W, strain WHI5, active compounds read low",0.624 (active)
same,normalized growth,"locus YOR106W, strain vam3, active compounds read low",0.244 (active)
same,normalized growth,"locus YOR136W, strain idh2, active compounds read low",0.765 (active)
same,normalized growth,"locus YOR144C, strain elg1, active compounds read low",0.304 (active)
same,normalized growth,"locus YOR184W, strain ser1, active compounds read low",0.173 (active)
same,normalized growth,"locus YOR231W, strain MKK1, active compounds read low",0.75 (active)
same,normalized growth,"locus YOR265W, strain rbl2, active compounds read low",0.552 (active)
same,normalized growth,"locus YOR270C, strain vph1, active compounds read low",0.236 (active)
same,normalized growth,"locus YOR290C, strain snf2, active compounds read low",0.249 (active)
same,normalized growth,"locus YOR316C, strain cot1, active compounds read low",0.698 (active)
same,normalized growth,"locus YPL051W, strain arl3, active compounds read low",0.209 (active)
same,normalized growth,"locus YPL078C, strain atp4, active compounds read low",0.528 (active)
same,normalized growth,"locus YPL106C, strain sse1, active compounds read low",0.435 (active)
same,normalized growth,"locus YPL240C, strain hsp82, active compounds read low",0.444 (active)
same,normalized growth,"locus YPL241C, strain CIN2, active compounds read low",0.565 (active)
same,normalized growth,"locus YPL256C, strain CLN2, active compounds read low",0.663 (active)
same,normalized growth,"locus YPR119W, strain clb2, active compounds read low",0.61 (active)
same,normalized growth,"locus YPR141C, strain kar3, active compounds read low",0.886 (active)
same,normalized growth,"locus YPR163C, strain tif3, active compounds read low",0.257 (active)
same,normalized growth,"locus YPR167C, strain met16, active compounds read low",0.538 (active)
same,normalized growth,"strain wtn01, active compounds read low",0.436 (active)

# — PubChem BioAssay AID1159580 (chemical genetic matrix, 2015)
